Activity calls are given as the source filed them. Calls come from the whole dose curve; as a rule, active = well fitted activation curve with a large enough effect; inconclusive = small, poorly fitted or top-dose-only effect; inactive = flat fitted curve, though single readings scatter.

One assay in a line: Cellular Toxicity (caspase-3) Mesangial (AID 660).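 Note: combined caspase 3 and 7 activity read by Caspase-Glo luminescence; cells exposed to compound for 16 h before the caspase read.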 The note with it: mesangial cells, normalized: DMSO 0%, 100 µM tamoxifen 100%; series mostly up to 91.7 µM. The procedure, abridged:
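Luminescent Caspase-Glo 3/7 readout (aminoluciferin substrate cleavage, 20 min RT) after 16 h compound exposure at 37 °C of normal human mesangial cells. Signal increase normalized between DMSO basal and 100 uM tamoxifen; Hill-equation AC50.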
On to `Cn1cnc([N+](=O)[O-])c1Sc1ncnc2nc[nH]c12`, for which the call was inactive.

For `NS(=O)(=O)c1cc2c(cc1Cl)NC=NS2(=O)=O`, the result was inactive.

`NC(N)=NC(=O)c1nc(Cl)c(N)nc1N`: the compound was called inactive.

Turning to `NC(=O)c1cnccn1`, the result was inactive.

For the compound `O=c1[nH]cnc2[nH]ncc12`, the outcome was inactive.

On to `CC(=O)Oc1ccccc1C(=O)O`, for which the outcome was inactive.

As for `CCCC(CCC)C(=O)O`, the result was inactive.

A further assay is described as follows: Cellular Toxicity (caspase-3) SK-N-SH (AID 661).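 Note: cells exposed to compound for 16 hours.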 The conditions noted are these: SK-N-SH caspase-3 activation, qHTS, DMSO as zero, staurosporine as full; series mostly up to 91.7 µM. The procedure, abridged: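 Luminescent Caspase-Glo 3/7 read-out after 16 hr compound exposure of SK-N-SH neuroblastoma cells at 37 °C. Signal increase normalized to DMSO (basal) and 10 uM staurosporine (100%); AC50 from Hill equation fits of qHTS concentration-response data.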
On the technique in general: qHTS replaces the single test concentration by a dilution series.
In the case of `Cn1cnc([N+](=O)[O-])c1Sc1ncnc2nc[nH]c12`, the outcome was inactive.

Turning to `NS(=O)(=O)c1cc2c(cc1Cl)NC=NS2(=O)=O`, the outcome was inactive.

In the case of `NC(N)=NC(=O)c1nc(Cl)c(N)nc1N`, the call was inactive.

Consider `NC(=O)c1cnccn1`, for which the compound was called inactive.

Regarding `O=c1[nH]cnc2[nH]ncc12`, the compound was called inactive.

With `CC(=O)Oc1ccccc1C(=O)O`, the result was inactive.

With `CCCC(CCC)C(=O)O`, the result was inactive.

(Values after PubChem BioAssay (NCATS).)
